In PubChem BioAssay (NCATS):
Records with an inconclusive call do not appear. The source made the active and inactive calls. Calls come from the whole dose curve; as a rule, active = well fitted inhibition curve with a large enough effect; inconclusive = small, poorly fitted or top-dose-only effect; inactive = flat fitted curve, though single readings scatter.

Assays:
CRL-7250 = normal cell line; experiment: Cytotoxic Profiling of Annotated Libraries Using Quantitative High-Throughput Screening (AID 1296008); conditions: Five cell lines viability, CellTiter-Glo ATP luminescence, 48-72 h; max response: stronger effect = lower value; for max response: % is set by controls: 0 for no effect and ±100 for the full control effect
How it was run: (§1)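 Cells exposed to compounds for 48 or 72 hr at 37 degrees Celsius. Viability read as ATP-coupled luminescence with CellTiter-Glo after 10 min at room temperature.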

HEK293 = experiment: as above; conditions: Five cell lines viability, CellTiter-Glo ATP luminescence, 48-72 h; max response: stronger effect = lower value
How it was run: as §1

HaCat [1] = experiment: as above; conditions: Five cell lines viability, CellTiter-Glo ATP luminescence, 48-72 h; max response: stronger effect = lower value
How it was run: as §1

KB-3-1 = experiment: as above; conditions: Five cell lines viability, CellTiter-Glo ATP luminescence, 48-72 h; max response: stronger effect = lower value
How it was run: as §1

NIH3T3 = experiment: as above; conditions: Five cell lines viability, CellTiter-Glo ATP luminescence, 48-72 h; max response: stronger effect = lower value
How it was run: as §1

HACAT [2] = experiment: qHTS assay to identify novel small-molecules to repurpose for Merkel cell carcinoma treatment (AID 1296009); conditions: MCC and control cell lines, CellTiter-Glo viability, 72 h; at 44.8 µM (top of the series) unless noted
How it was run: (§2)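 Dose-response viability screen; 72 hr exposure at 37 degree celsius; CellTiter-Glo added, 10 min room temperature, luminescence read; RLUs scaled between no-cell and DMSO wells.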

HEK293T = experiment: as above; conditions: MCC and control cell lines, CellTiter-Glo viability, 72 h; series mostly up to 44.8 µM
How it was run: as §2
Note: nearly all actives have a fitted effect of over 60% in size.

C[C@H]1C[C@H]2[C@@H]3CCC4=CC(=O)C=C[C@]4(C)[C@@]3(F)[C@@H](O)C[C@]2(C)[C@@]1(O)C(=O)COP(=O)(O)O
inactive: max response (CRL-7250) 2.73% | outcome (HEK293) | outcome (HaCat [1]) | outcome (KB-3-1) | outcome (NIH3T3) | outcome (HACAT [2]) | Potency (HEK293T)

C/C1=C\C[C@H](O[C@@H]2O[C@H](CO)[C@@H](O)[C@H](O)[C@H]2O)/C(C)=C/[C@H]2OC(=O)[C@H](C)[C@@H]2CC1
inactive: max response (CRL-7250) -3.83% | outcome (HEK293) | outcome (HaCat [1]) | max response (KB-3-1) 8.78% | outcome (NIH3T3) | outcome (HACAT [2]) inactive [at 17.4 µM] | Potency (HEK293T)

C[C@@H]1CC[C@]2(C)C(C[C@@H](O)[C@H](O)[C@]23CO3)[C@@]1(C)CCc1ccoc1 (stereo partly specified)
inactive: outcome (CRL-7250) | outcome (HEK293) | outcome (HaCat [1]) | max response (KB-3-1) 7.33% | max response (NIH3T3) -3.46% | outcome (HACAT [2]) | Potency (HEK293T)

CC1(C)CC[C@]2(C(=O)O[C@@H]3O[C@H](CO)[C@@H](O)[C@H](O)[C@H]3O)CC[C@]3(C)C(=CCC4[C@@]5(C)C[C@@H](O)[C@H](O)C(CO)(CO)C5CC[C@]43C)C2[C@@H]1O (stereo partly specified)
inactive: max response (CRL-7250) 3.1% | outcome (HEK293) | outcome (HaCat [1]) | max response (KB-3-1) 8.19% | outcome (NIH3T3) | outcome (HACAT [2]) inactive [at 17.4 µM] | Potency (HEK293T)

C=C1C(=O)OC2CC(C)=C(C(C)CCCO[C@@H]3O[C@H](CO)[C@@H](O)[C@H](O)[C@H]3O)C(O)C12 (stereo partly specified)
inactive: max response (CRL-7250) -0.682% | outcome (HEK293) | outcome (HaCat [1]) | outcome (KB-3-1) | outcome (NIH3T3) | outcome (HACAT [2]) inactive [at 17.4 µM] | Potency (HEK293T)

C/C=C/C1=CC2=C(CO1)C(=O)[C@](C)(O)[C@H](OC(=O)c1c(O)cc(OC)c(O)c1C)C2
inactive: max response (CRL-7250) 2.48% | outcome (HEK293) | outcome (HaCat [1]) | outcome (KB-3-1) | outcome (NIH3T3) | outcome (HACAT [2]) inactive [at 17.4 µM] | Potency (HEK293T)

C=CCc1ccc(O[C@@H]2O[C@H](CO)[C@@H](O)[C@H](O)[C@H]2O)c(OC)c1
inactive: max response (CRL-7250) -5.9% | outcome (HEK293) | outcome (HaCat [1]) | outcome (KB-3-1) | outcome (NIH3T3) | outcome (HACAT [2]) | Potency (HEK293T)

CC(C)(C)c1cc(CN2CCN(CC(O)c3ccc(Cl)cc3)CC2)cc(C(C)(C)C)c1O (stereo unspecified)
inactive: max response (CRL-7250) -1.02% | outcome (HEK293) | outcome (HaCat [1]) | max response (KB-3-1) -8.12% | outcome (NIH3T3) | outcome (HACAT [2]) | Potency (HEK293T)

O=C1N(CC2CCCCN2)CCN1c1ccccc1 (stereo unspecified)
inactive: max response (CRL-7250) -3.2% | outcome (HEK293) | outcome (HaCat [1]) inactive; activator | outcome (KB-3-1) | outcome (NIH3T3) | outcome (HACAT [2]) inactive; activator | Potency (HEK293T)

C(#Cc1cccc(CN2CCOCC2)c1)CCN1CCCCC1
inactive: max response (CRL-7250) -3.48% | outcome (HEK293) | outcome (HaCat [1]) | max response (KB-3-1) 2.31% | max response (NIH3T3) 1.81% | outcome (HACAT [2]) | Potency (HEK293T)

CC1CCC2C(C)(C)C(O)CCC2(C)C12Cc1c(O)cc3c(c1O2)C(N)=NC3 (stereo unspecified)
inactive: max response (CRL-7250) -9.29% | outcome (HEK293) | outcome (HaCat [1]) | outcome (KB-3-1) | outcome (NIH3T3) | outcome (HACAT [2]) | Potency (HEK293T)

C[C@]12CC[C@@H]3c4ccc(O[C@@H]5O[C@H](C(=O)O)[C@@H](O)[C@H](O)[C@H]5O)cc4CC[C@H]3[C@@H]1CCC2=O
inactive: max response (CRL-7250) -0.486% | outcome (HEK293) | outcome (HaCat [1]) | outcome (KB-3-1) | outcome (NIH3T3) | outcome (HACAT [2]) | Potency (HEK293T)

CC(C)NC[C@H](O)COc1ccc(CCOCC2CC2)cc1
inactive: max response (CRL-7250) -3.5% | outcome (HEK293) | outcome (HaCat [1]) | outcome (KB-3-1) | outcome (NIH3T3) | outcome (HACAT [2]) | Potency (HEK293T)

C=C1CC23CC1(O)CCC2C1=CC2OC(=O)C(C)(C2O)C1C3C(=O)O (stereo unspecified)
inactive: max response (CRL-7250) -8.2% | outcome (HEK293) | outcome (HaCat [1]) | outcome (KB-3-1) | max response (NIH3T3) -19.3% | outcome (HACAT [2]) | Potency (HEK293T)

C[C@]12CCC[C@](C)(C(=O)O)C1CCC13C=C(CO)C(CCC12)C3 (stereo partly specified)
inactive: max response (CRL-7250) -11% | outcome (HEK293) | outcome (HaCat [1]) | max response (KB-3-1) 2.91% | outcome (NIH3T3) | outcome (HACAT [2]) | Potency (HEK293T)

C[C@H]1[C@H](C)CC[C@]2(C(=O)O)CC[C@]3(C)C(=CC[C@@H]4[C@@]5(C)C[C@@H](O)[C@H](O)[C@@](C)(CO)[C@@H]5CC[C@]43C)[C@H]12
inactive: max response (CRL-7250) 0.188% | outcome (HEK293) | outcome (HaCat [1]) | outcome (KB-3-1) | max response (NIH3T3) 4.85% | outcome (HACAT [2]) | Potency (HEK293T)

COc1cc(/C=C/C(=O)OC[C@H]2O[C@H](O[C@]3(CO)O[C@H](CO)[C@@H](O)[C@@H]3O)[C@H](O)[C@@H](O)[C@@H]2O)cc(OC)c1O
inactive: max response (CRL-7250) 0.115% | outcome (HEK293) | outcome (HaCat [1]) | max response (KB-3-1) -1.09% | max response (NIH3T3) -20.7% | outcome (HACAT [2]) inactive [at 17.4 µM] | Potency (HEK293T)

C/C=C/C=C/C=C/C(=O)O[C@@H]1C=C(CO)C(O)(C(=O)O)[C@@]2(C)CCCC(C)(C)[C@H]12 (stereo partly specified)
inactive: max response (CRL-7250) 2.37% | outcome (HEK293) | outcome (HaCat [1]) | max response (KB-3-1) 0.213% | max response (NIH3T3) -2.73% | outcome (HACAT [2]) inactive [at 17.4 µM] | Potency (HEK293T)
